Consider 33 sequences from PMC5700166.

Assay [1] deals with T1, GST-Nv-NF-kB (Ser allele) (Nematostella vectensis, UniProt A7UNT2 2-411).
T1 sequence: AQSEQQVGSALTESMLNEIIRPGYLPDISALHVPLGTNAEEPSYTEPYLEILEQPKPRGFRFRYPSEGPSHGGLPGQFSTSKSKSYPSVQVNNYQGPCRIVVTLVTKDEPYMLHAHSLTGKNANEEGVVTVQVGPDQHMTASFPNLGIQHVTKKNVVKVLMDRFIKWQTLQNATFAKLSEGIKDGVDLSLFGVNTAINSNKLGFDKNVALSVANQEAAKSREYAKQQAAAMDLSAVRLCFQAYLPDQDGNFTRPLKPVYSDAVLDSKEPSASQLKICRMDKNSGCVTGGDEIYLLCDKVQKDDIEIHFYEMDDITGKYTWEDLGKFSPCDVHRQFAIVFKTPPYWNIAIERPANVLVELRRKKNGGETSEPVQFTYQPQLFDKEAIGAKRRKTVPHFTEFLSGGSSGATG
The assay is described as follows: protein-binding microarray (PBM); PBM: ~300 nM protein, 6 mM HEPES pH 7.8, 80 mM KCl, 0.5 mM EDTA, 0.5 mM EGTA, 6% glycerol, 35 ng/ul poly-dIdC, 1% milk, 1 h, room temperature; Ap Aiptasia and Nv Nematostella (sea anemones) / Co Capsaspora / Aq Amphimedon (sponge) / Dm Drosophila / Hu human; RHD is the Rel homology domain; high values mean tight binding. The settings on record: dsDNA, one strand shown.

The target in assay [2] is GST-Hu-p50 (Homo sapiens, UniProt P19838 7-356). The assay is described as above. The settings on record: dsDNA, one strand shown.
Sequence of GST-Hu-p50 (P19838 7-356): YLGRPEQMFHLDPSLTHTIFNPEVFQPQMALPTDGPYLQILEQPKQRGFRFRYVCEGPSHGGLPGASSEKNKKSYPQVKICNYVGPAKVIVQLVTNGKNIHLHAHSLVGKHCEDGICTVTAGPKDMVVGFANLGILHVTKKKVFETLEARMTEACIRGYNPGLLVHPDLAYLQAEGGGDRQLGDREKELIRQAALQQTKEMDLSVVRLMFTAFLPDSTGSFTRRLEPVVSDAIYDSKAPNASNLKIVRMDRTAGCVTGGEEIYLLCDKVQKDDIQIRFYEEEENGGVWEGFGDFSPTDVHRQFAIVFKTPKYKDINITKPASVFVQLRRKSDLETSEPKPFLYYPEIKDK

As for “CCGATTAACATCAGATTTTTCCCTGATGTTAATCGGGTCTTGATTCGCTTGACGCTGCTG”, the binding signal in assay [1] came to 6.27 z-score; in assay [2] it was 3.71 z-score.
The matching figures for “CCGATTAACATCACTAAAATCCCTGATGTTAATCGGGTCTTGATTCGCTTGACGCTGCTG”: 3.42 z-score and 3.2 z-score.
The matching figures for “CCGATTAACATCACAAAAATCCCTGATGTTAATCGGGTCTTGATTCGCTTGACGCTGCTG”: 5.52 z-score and 5.26 z-score.
Consider “CCGATTAACATCAAAAATCCCTATGATGTTAATCGGGTCTTGATTCGCTTGACGCTGCTG”, for which the binding signal was determined as 4.2 z-score in assay [1] and 4.72 z-score in assay [2].
For “CCGATTAACATCAGGTAATCCCATGATGTTAATCGGGTCTTGATTCGCTTGACGCTGCTG”, the binding signal turned out to be 2.09 z-score in assay [1] and 1.44 z-score in assay [2].
The matching figures for “CCGATTAACATCAGGGCATACCCTGATGTTAATCGGGTCTTGATTCGCTTGACGCTGCTG”: 1.31 z-score and 1.86 z-score.
With “CCGATTAACATCAAATTCCCAGTTGATGTTAATCGGGTCTTGATTCGCTTGACGCTGCTG”, the binding signal in assay [1] is 3.92 z-score; in assay [2], 2.85 z-score.
Turning to “CCGATTAACATCAAAAGAATCCCTGATGTTAATCGGGTCTTGATTCGCTTGACGCTGCTG”, the binding signal in assay [1] was 2.43 z-score; in assay [2], 3.14 z-score.
As to “CCGATTAACATCACCCACGAGGGTGATGTTAATCGGGTCTTGATTCGCTTGACGCTGCTG”, the values for the binding signal in assay [1] and in assay [2] were 1.02 z-score and 2.01 z-score, respectively.
Consider “CCGATTAACATCAAGAGACCCCCTGATGTTAATCGGGTCTTGATTCGCTTGACGCTGCTG”, for which the binding signal was found to be 2.79 z-score in assay [1] and 3.43 z-score in assay [2].
The matching figures for “CCGATTAACATCAGGGGCAACCCTGATGTTAATCGGGTCTTGATTCGCTTGACGCTGCTG”: 1.9 z-score and 3.13 z-score.
For the sequence “CCGATTAACATCAAAACTTCCCATGATGTTAATCGGGTCTTGATTCGCTTGACGCTGCTG”, the binding signal stood at 3.45 z-score in assay [1] and 2.96 z-score in assay [2].
The matching figures for “CCGATTAACATCAGGCAAATCCCTGATGTTAATCGGGTCTTGATTCGCTTGACGCTGCTG”: 1.09 z-score and 1.9 z-score.
The matching figures for “CCGATTAACATCAGGGATTCCCATGATGTTAATCGGGTCTTGATTCGCTTGACGCTGCTG”: 3.26 z-score and 3.48 z-score.
As for “CCGATTAACATCAGGGCCCCCCCTGATGTTAATCGGGTCTTGATTCGCTTGACGCTGCTG”, the binding signal in assay [1] is 3.34 z-score; in assay [2] it was 4.39 z-score.
The matching figures for “CCGATTAACATCAGGGGGATAGATGATGTTAATCGGGTCTTGATTCGCTTGACGCTGCTG”: 4.13 z-score and 3.89 z-score.
The matching figures for “CCGATTAACATCAGGGAATCCACTGATGTTAATCGGGTCTTGATTCGCTTGACGCTGCTG”: 3.63 z-score and 2.79 z-score.
The matching figures for “CCGATTAACATCAGGAGGCCCCCTGATGTTAATCGGGTCTTGATTCGCTTGACGCTGCTG”: 1.79 z-score and 2.78 z-score.
As for “CCGATTAACATCAAAGCATTCCCTGATGTTAATCGGGTCTTGATTCGCTTGACGCTGCTG”, the binding signal was 2.52 z-score in assay [1] and 2.12 z-score in assay [2].
The matching figures for “CCGATTAACATCAGGGAACCCCATGATGTTAATCGGGTCTTGATTCGCTTGACGCTGCTG”: 1.33 z-score and 2.54 z-score.
With “CCGATTAACATCAGGCGTCCCCCTGATGTTAATCGGGTCTTGATTCGCTTGACGCTGCTG”, the binding signal in assay [1] stood at 4.71 z-score; in assay [2] it was 4.92 z-score.
On to “CCGATTAACATCACTAATTTCCCTGATGTTAATCGGGTCTTGATTCGCTTGACGCTGCTG”, for which the figures for the binding signal in assay [1] and in assay [2] were 6.51 z-score and 3.94 z-score, respectively.
The matching figures for “CCGATTAACATCAGGAATGTACCTGATGTTAATCGGGTCTTGATTCGCTTGACGCTGCTG”: 3.2 z-score and 2.14 z-score.
The matching figures for “CCGATTAACATCAAAATTCCCATTGATGTTAATCGGGTCTTGATTCGCTTGACGCTGCTG”: 5.71 z-score and 4.55 z-score.
The matching figures for “CCGATTAACATCAAGGATTTCCCTGATGTTAATCGGGTCTTGATTCGCTTGACGCTGCTG”: 6.13 z-score and 4.33 z-score.
“CCGATTAACATCACGGGACTCCCTGATGTTAATCGGGTCTTGATTCGCTTGACGCTGCTG”: the figures for the binding signal in assay [1] and in assay [2] were 3.64 z-score and 3.14 z-score, respectively.
The matching figures for “CCGATTAACATCAGGGGAGTAAATGATGTTAATCGGGTCTTGATTCGCTTGACGCTGCTG”: 3.92 z-score and 2.72 z-score.
The matching figures for “CCGATTAACATCAGGGTGTTTTATGATGTTAATCGGGTCTTGATTCGCTTGACGCTGCTG”: 2.32 z-score and 4.01 z-score.
The matching figures for “CCGATTAACATCAGGTAATCACCTGATGTTAATCGGGTCTTGATTCGCTTGACGCTGCTG”: 2.78 z-score and 2.85 z-score.
Consider “CCGATTAACATCAGGAGTTTACCTGATGTTAATCGGGTCTTGATTCGCTTGACGCTGCTG”, for which the binding signal in assay [1] worked out at 2.03 z-score; in assay [2] it was 1.4 z-score.
The matching figures for “CCGATTAACATCACGTAAATCCCTGATGTTAATCGGGTCTTGATTCGCTTGACGCTGCTG”: 2.27 z-score and 2.23 z-score.
The matching figures for “CCGATTAACATCAGGGATTCTCATGATGTTAATCGGGTCTTGATTCGCTTGACGCTGCTG”: 1.71 z-score and 1.91 z-score.
The matching figures for “CCGATTAACATCAGGGCGTCCCCTGATGTTAATCGGGTCTTGATTCGCTTGACGCTGCTG”: 4.47 z-score and 4.86 z-score.
